HT1080-NT tox = kills 2HG-producing HT-1080-NT fibrosarcoma cells; HT-1080-NT fibrosarcoma viability, CellTiter-Glo ATP luminescence, 48 h; Potency, µM (doses to about 46.1 µM), for inactives: at the highest dose activity, negative = less viability, usual class: cytotoxic; hit rate 1.6% among 360,000;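 also: NT is the 2HG producing partner of a matched IDH1 knockdown line; 0% = DMSO-treated cells and -100% = media-only wells without cells; nearly all actives have a fitted effect of over 55% in size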
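Viability by CellTiter-Glo luminescence after 48 h compound exposure at 37C of HT-1080-NT cells (750/well, RPMI, 5% FBS). % activity scaled between DMSO wells and medium-only wells, then curve-fitted and categorized by curve class.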
DT40 TDP1 CPT = DT40-hTDP1 cell growth loss with CPT; chicken DT40 Tdp1-/-;hTDP1 cells + 20 nM CPT, ATP luminescence, 48 h; Potency, µM (doses to about 46.2 µM), for inactives: at the top dose activity change, negative = growth inhibition, actives largely listed as inhibitors; hit rate 12% among 420,000; AID 686979; also: % is scaled to controls: 0 for no effect and ±100 for the full control effect; nearly all actives have a fitted effect of over 55% in size
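Chicken DT40 Tdp1-/- cells complemented with human TDP1, 400 cells/well, exposed to compounds plus 20 nM camptothecin for at least 48 h at 37 C; viability read as ATP content by CellTiter-Glo luminescence.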
HepG2 tox = kills HepG2 cells in TGF-b inhibitor counter-screen | HepG2 CAGA-GFP viability, ATP luminescence, 18 h | Potency, µM (highest dose often 46.1 µM), inactives show at the top dose activity change, negative = cytotoxicity, hits mostly cytotoxic | hit rate 0.76% among 410,000
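HepG2 CAGA-GFP cells (1000/well, DMEM with 1% FBS) received compound, then TGF-beta at 500 pg/mL final, and were incubated 18 hours at 37 degrees C. Viability was read by CellTiter-Glo luminescence. Media-only wells were set as complete cell-killing and DMSO as no toxicity.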
TGFb SMAD3 inh = inhibitors of TGF-b signaling; HepG2 CAGA-GFP TGF-b/SMAD3 reporter, GFP fluorescence, 18 h; TGF-beta stimulated, 500 pg/mL final; Potency, µM (doses to about 46.1 µM), inactives show at the highest dose activity, negative = inhibition, hits mostly inhibitors; hit rate 1.2% among 410,000; AID 588855; also: % is scaled to controls: 0 for no effect and ±100 for the full control effect; nearly all actives have a fitted effect of over 65% in size
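HEPG2 CAGA-GFP, 1000 cells/well; 2 h settle, 37 C; cpd via pin tool; TGF-b 500 pg/mL final; 18 h, 37 C; GFP imaging ex488/em500-530; %Activity normalised to -TGF-b and +DMSO controls; CRC fit, curve class.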
HT1080 IDH1KD tx = toxicity to HT-1080 IDH1 knockdown cells (counter line). HT-1080 IDH1 knockdown viability, ATP luminescence, 48 h. Potency, µM (titrated, usually from 46.1 µM), for inactives: at the top dose activity, negative = toxicity, hits mostly cytotoxic. hit rate 2% among 360,000;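 also: 0% = DMSO wells and -100% = cell-free medium wells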
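After a 2 h attachment period, IDH1KD HT-1080 cells took pin-transferred compound for 48 h at 37 °C; ATP-based luminescence after 10 min room-temperature reagent incubation reported viability.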
TDP1 cell noCPT = qHTS for Inhibitors of human tyrosyl-DNA phosphodiesterase 1 (TDP1): qHTS in cells in absence of CPT; AID 686978, 2013; DT40 Tdp1-/- hTDP1 cells, no CPT, ATP luminescence, 48 h; hit rate 15% among 420,000; Potency, µM (highest dose often 46.2 µM), for the others: top-dose activity change, negative = growth inhibition, actives largely listed as inhibitors; also: % is scaled to controls: 0 for no effect and ±100 for the full control effect; nearly all actives have a fitted effect of over 55% in size
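A cellular qHTS used chicken DT40 cells lacking endogenous Tdp1 but carrying stably transfected human TDP1. Compounds were applied without camptothecin, and cell growth kinetics were judged by ATP-dependent luminescence after ≥48 hr.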
Active calls of the source: *; u = inconclusive; x = not tested or not shown. Compounds with a hit are over-represented: about 17% of the library has one in this group of screens. Calls follow the shape of the dose curve; as a rule, active = well fitted curve in the direction sought with a large enough effect; inconclusive = small, poorly fitted or top-dose-only effect, or another doubt; inactive = no such curve, though single readings can be large; an effect the other way counts as inactive or inconclusive. Potency is read from the fitted curve at half-maximal effect.

SMILES | HT1080-NT tox | DT40 TDP1 CPT | HepG2 tox | TGFb SMAD3 inh | HT1080 IDH1KD tx | TDP1 cell noCPT
COc1cc(C2C(C#N)=C(N)N(c3ccc(F)cc3)C3=C2S(=O)(=O)CC3)ccc1O (stereo not drawn) | -0.8% | 13µM* | 0.6% | 2.4% | 29.6% | u
O=[N+]([O-])c1cccc(CN2CCC(Cc3ccccc3)CC2)c1 | -8.1% | 23.1µM* | 1.5% | -13.9% | -14.1% | -56.4%
CN(C(=O)CCc1nc(-c2ccccc2F)no1)c1ccccc1 | -2.4% | -19.1% | -1.3% | -0.7% | 6.8% | -8.8%
Cc1ccc2oc3c(c(=O)c2c1)C(c1cccc(Br)c1)N(Cc1ccco1)C3=O (stereo not drawn) | 9.1% | u | 11.2% | -1.0% | 3.6% | 20.6µM*
CC1CCCN(C2=C(NS(=O)(=O)c3ccc(Br)cc3)C(=O)c3ccccc3C2=O)C1 (stereo not drawn) | -3.5% | u | 1.1% | -0.7% | -0.3% | 11.6µM*
Cc1ccc(OC(=O)c2cc(-c3ccccc3)nc3ccc(C)cc23)cc1 | x | 0.0% | -25.4% | -20.8% | x | -0.7%
Cc1ccc(-c2cc(NC(=O)c3ccccc3Cl)on2)cc1 | x | u | -43.5% | -23.4% | x | -14.5%
COc1ccc(CNc2ncnc3nc[nH]c23)cc1OC | x | u | 1.0% | -3.9% | x | -10.7%
COC(=O)C1(Cc2cc(-c3ccc(Cl)cc3)no2)CCN(C(=O)OC(C)(C)C)CC1 | u | u | -15.0% | u | -6.0% | 18.4µM*
Nc1cc(=O)[nH]c(SCC(=O)NCCC2=CCCCC2)n1 | 0.0% | -4.2% | -1.5% | -29.5% | -3.9% | -0.3%
Cc1ccc(C)c(NC(=O)C2C3CCCC2C3c2ccccc2)c1 (stereo not drawn) | 11.8% | u | -10.4% | 12.1% | 2.6% | -16.3%
Cc1onc(-c2ccccc2Cl)c1C(=O)Nc1ccc(Br)cc1 | u | -23.7% | -0.4% | 0.2% | u | -29.1%
CC(C)Oc1cccc(-c2nnc(SCC(=O)Nc3ccc4c(c3)OCCO4)n2N)c1 | 4.7% | -26.1% | -2.3% | -10.5% | 6.6% | -25.9%
CCCSc1nsc(NC(=O)C(c2ccccc2)c2ccccc2)n1 | u | 18.4µM* | 6.31µM* | 17.8µM* | u | 29.1µM*
CC(C)(C)c1cc(C(C)(C)C)c2oc(=O)c(-c3nc4ccc(C(=O)O)cc4[nH]3)cc2c1 | x | u | 14.2% | 2.0% | x | u
O=C(Nc1nnc([C@@H]2C[C@H](O)[C@@H](CO)O2)s1)Nc1ccccc1F | 7.4% | -4.5% | 3.5% | 1.0% | u | 0.0%
Cc1ccc(C)c(C2NC(=O)c3ccccc3N2)c1 (stereo not drawn) | u | 0.731µM* | -3.2% | -2.0% | 2.31µM* | 0.581µM*
O=C(COc1ccccc1[N+](=O)[O-])N(Cc1ccccc1)c1ccccn1 | -12.3% | -1.7% | 17.9% | 14.4% | -26.9% | -22.3%
Cn1cc(C(c2ccccc2)c2ccc(Cl)s2)c2ccccc21 (stereo not drawn) | x | -19.7% | -21.2% | u | x | -15.3%
CC(C)n1c(-c2ccco2)csc1=Nc1cccnc1 | u | 11.2µM* | -36.1% | -13.6% | u | u
Cc1onc(-c2ccccc2Cl)c1C(=O)N(C)C1CCCCC1 | -2.1% | 4.61µM* | -4.6% | u | -5.8% | 3.66µM*

Bioassay records from PubChem BioAssay.
